About 14,000 (4.5%) of roughly 310,000 compounds showed an effect of 50% or more. The effect is printed as a negative number. The entries come from a sample that favours strong results as a whole.
These molecules were tested against human ether-à-go-go-related gene (hERG) potassium channel (human, UniProt Q12809) (assay: primary screen, population patch clamp on CHO cells stably expressing hERG; higher = less effect of the substance).
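Further: peak tail current of the secondary pulse compared with the same well before compound.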

Chain of human ether-à-go-go-related gene (hERG) potassium channel (Q12809 whole entry, looked up): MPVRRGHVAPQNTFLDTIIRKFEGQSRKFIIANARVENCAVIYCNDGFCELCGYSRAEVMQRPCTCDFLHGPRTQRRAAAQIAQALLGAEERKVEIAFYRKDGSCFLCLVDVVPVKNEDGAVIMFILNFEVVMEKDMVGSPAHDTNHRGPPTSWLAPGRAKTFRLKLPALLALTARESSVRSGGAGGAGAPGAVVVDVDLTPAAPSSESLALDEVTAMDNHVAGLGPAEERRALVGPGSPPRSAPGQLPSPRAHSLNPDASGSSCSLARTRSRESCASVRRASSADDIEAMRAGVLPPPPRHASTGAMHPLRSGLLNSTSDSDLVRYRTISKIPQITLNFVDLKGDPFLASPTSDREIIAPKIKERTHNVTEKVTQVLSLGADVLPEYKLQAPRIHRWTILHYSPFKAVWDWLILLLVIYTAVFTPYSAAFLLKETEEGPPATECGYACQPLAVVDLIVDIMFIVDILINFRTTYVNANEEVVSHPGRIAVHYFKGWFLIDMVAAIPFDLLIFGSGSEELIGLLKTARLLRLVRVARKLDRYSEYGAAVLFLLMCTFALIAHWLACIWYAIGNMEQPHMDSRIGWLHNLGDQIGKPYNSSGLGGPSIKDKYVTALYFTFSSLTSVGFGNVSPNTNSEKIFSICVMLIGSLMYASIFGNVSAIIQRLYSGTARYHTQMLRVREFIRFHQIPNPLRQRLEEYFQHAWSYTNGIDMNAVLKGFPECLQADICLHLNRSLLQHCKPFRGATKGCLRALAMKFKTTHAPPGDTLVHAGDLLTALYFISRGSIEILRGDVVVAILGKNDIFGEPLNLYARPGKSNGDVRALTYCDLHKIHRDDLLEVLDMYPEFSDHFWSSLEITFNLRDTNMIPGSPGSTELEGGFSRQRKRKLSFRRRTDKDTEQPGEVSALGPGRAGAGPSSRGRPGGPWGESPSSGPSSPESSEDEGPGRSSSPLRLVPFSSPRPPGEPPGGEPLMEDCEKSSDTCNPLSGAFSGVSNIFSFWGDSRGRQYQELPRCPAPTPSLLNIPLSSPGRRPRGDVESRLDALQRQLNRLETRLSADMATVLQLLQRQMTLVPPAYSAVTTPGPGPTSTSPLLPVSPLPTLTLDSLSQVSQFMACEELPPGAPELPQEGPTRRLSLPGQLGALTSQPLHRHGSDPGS

| SMILES | hERG current change (%, negative = inhibition) at 10uM [%] |
| --- | --- |
| O=C(O)/C=C\C(=O)O.OCCN1CCN(CC/C=C2/c3ccccc3CSc3ccccc32)CC1 | -12.2 |
| Cc1cccc(N(C(=O)CNC(=O)c2ccco2)C(C(=O)NCC2CCCO2)c2ccccc2)c1 (stereo not drawn) | 9.57 |
| CC(C)n1cnc2c(N(C)c3ccccc3)nc(N(CCN(C)C)Cc3ccccc3)nc21 | -73.1 |
| Cc1ccc(Cn2nc(C)c(NC(=O)CCCn3nc([N+](=O)[O-])c(Cl)c3C)c2C)cc1 | -50.7 |
| CCCCc1ccc(NC(=O)CC(C)C)cc1 | -6.78 |
| COc1ccc(N(Cc2cc3ccccc3[nH]c2=O)S(=O)(=O)c2ccccc2)cc1 | 2.91 |
| CNc1nnc(-c2ccc(N(C)C)cc2)s1 | 8.65 |
| COc1ccc(N2CCN(C(=O)C3CCN(S(=O)(=O)c4cccs4)CC3)CC2)cc1 | -49.3 |
| CC1CC(C)(C)NC(=S)N1CCC(=O)Nc1ccc2c(c1)OCCO2 (stereo not drawn) | 18.3 |
| Cc1ccc(C(=O)N/C(=C\c2ccccc2)C(=O)NCc2ccncc2)cc1 | -71.2 |
| O=C(NCc1ccccc1)c1ccc(CS(=O)Cc2ccc(Cl)cc2)o1 (stereo not drawn) | -62.5 |
| N#Cc1cccc(NC(=O)CN2CCN(Cc3ccccc3)CC2)c1 | -65.1 |
| Cc1cc(C(=O)Nc2c(F)c(F)c(F)c(F)c2F)n(-c2ccccc2)n1 | -59.1 |
| Cc1ccc(S(=O)(=O)NCCC(=O)N2CCN(Cc3ccccc3)CC2)cc1 | 11 |
| CCOC(=O)C1(Cc2ccccc2C)CCCN(C(=O)CCc2c(C)noc2C)C1 (stereo not drawn) | -29.3 |
| O=C(COc1ccccc1)NCc1ccccc1 | 4.64 |
| O=C(NC(=S)NCc1ccc(-c2nc3ccccc3s2)cc1)c1ccco1 | 34 |
| CCOC(=O)C1(Cc2cccc(OC)c2)CCN(CC2CC=CCC2)CC1 (stereo not drawn) | -71.7 |
| COc1ccccc1OCCCCN1CCCCC1 | -1.89 |
| CC(=O)c1ccc(NC(=O)CN(C)CC(=O)Nc2cccc(F)c2)cc1 | -18.5 |

| SMILES | hERG current change (%, negative = inhibition) at 10uM [%] |
| --- | --- |
| CCOc1ccc(C(=O)COC(=O)CN2C(=O)NC3(CCCCC3C)C2=O)cc1 (stereo not drawn) | -42.7 |
| c1ccc(Cc2noc(CN3CCN(C4CCc5ccccc5C4)CC3)n2)cc1 (stereo not drawn) | -81.2 |
| COC(=O)COc1ccc(/C=C2\SC(=O)N(CC(=O)Nc3ccccc3F)C2=O)cc1 | 14 |
| COc1ccc(N2CCN(CCCn3c(=S)[nH]c4ccccc4c3=O)CC2)cc1 | -36.7 |
| COC(=O)c1ccccc1OCC(=O)N1CCN(c2ccc(F)cc2)CC1 | -44.9 |
| Cc1cc(C)cc(NC(=O)CN2CCCN(S(=O)(=O)c3ccc(Br)s3)CC2)c1 | -6.01 |
| CCOc1ccc(C(=O)NCC(=O)NCC(c2cccs2)N2CCOCC2)cc1 (stereo not drawn) | 4.69 |
| O=C(CN1c2ccccc2S(=O)(=O)c2ccccc21)NCc1ccccc1 | 9.11 |
| CC(C)(C)C(=O)C[n+]1ccc(C(N)=O)cc1.[Br-] | 0.811 |
| C/C(=C\[C@@H](NP(=O)(c1ccccc1)c1ccccc1)c1ccccc1)CO[Si](c1ccccc1)(c1ccccc1)C(C)(C)C | 5.58 |
| Cc1ccccc1-n1nc2c(c1NC(=O)c1ccc3c(c1)OCO3)CS(=O)(=O)C2 | -17.6 |
| O=C(Nc1ccc(O)cc1C(=O)O)c1ccc2c(c1)C(=O)N(Cc1ccco1)C2=O | -16.8 |
| Cc1ccc(S(=O)(=O)N(C)C)cc1NC(=O)COC(=O)Cc1ccc(Br)cc1 | -56.7 |
| O=C(Nc1ccccc1)OC(CN1CCCCC1)C(F)(F)F (stereo not drawn) | 6.17 |
| O=C(c1cc(-c2ccc(Br)cc2)on1)N1CCCC1 | 10.3 |
| Cc1nc2oc3c(NCC4CCCO4)ncnc3c2c2c1COC(C)(C)C2 (stereo not drawn) | -16.6 |
| COC(=O)c1ccc(C(=O)NC2CCCc3c2cnn3-c2ccc(C)c(C)c2)cc1 (stereo not drawn) | 6.54 |
| Cc1ccc(OCC(=O)Nc2ccccc2N2CCCC2)c(C)c1 | -3.14 |
| O=C(CSc1nc2ccccc2n1CC(=O)NCc1ccccc1)NCc1ccco1 | -20.2 |
| Cc1ccc(C)c(S(=O)(=O)N2CCN(CC(=O)Nc3ccc([N+](=O)[O-])cc3)CC2)c1 | -40.7 |

| SMILES | hERG current change (%, negative = inhibition) at 10uM [%] |
| --- | --- |
| CCOc1ccc(C(=O)COC(=O)CC)cc1 | 4.46 |
| NC(=S)N=Nc1c(O)n(CCCl)c2ccc(Cl)cc12 | 9.1 |
| COc1ccc(C(=O)NC2CC2)cc1OC1CCN(Cc2ccc(F)c(F)c2)CC1 | -75.2 |
| CCN(CC)c1ccc(/C=C2\SC(N)=NC2=O)cc1 | 7.42 |
| CC12CC3(C)CC(C)(C1)CC(C(=O)NC(=S)NC(C)(C)C)(C2)C3 | 13.3 |
| O=C1CN(C(=O)CSc2nc(-c3ccc(Cl)cc3)cs2)c2ccccc2N1 | 13.9 |
| CN(CC(=O)NCCc1ccc(F)cc1)Cc1ccccc1 | -2.73 |
| Cc1c2c(nc3ccccc13)CC(C)(C)CC2=O.Cl | 0.994 |
| O=C(Nc1ccc2c(c1)OCO2)C(c1ccccc1)N1CCN(C(=O)c2ccco2)CC1 (stereo not drawn) | -33.2 |
| COC(=O)C1=C(c2ccc(OC(F)(F)F)cc2)C[C@@H]2CC[C@H]1N2C(=O)NCc1cccc2ccccc12 | 20.4 |
| O=C(CNC1CCCCC1)Nc1ccc(S(=O)(=O)N2CCCCC2)cc1 | 2.13 |
| Clc1ccccc1/C=C/c1nc(-c2cccnc2)no1 | 6.16 |
| O=C(c1cccs1)N(CC1CCCO1)c1nc(-c2ccccc2)cs1 (stereo not drawn) | 2.57 |
| O=C(CSc1nnc(Nc2ccccc2)s1)NCC1CCCO1 (stereo not drawn) | -1.51 |
| O=C(NCC1CCCO1)C1CCN(C2CCN(Cc3ccco3)CC2)CC1 (stereo not drawn) | -51 |
| O=C(c1ccc(-c2ccc([N+](=O)[O-])cc2)o1)N1CCCC(C(F)(F)F)C1 (stereo not drawn) | -17 |
| Cn1c(CCN2CCCCC2)nc2cc(NS(=O)(=O)c3ccc(Cl)cc3)ccc21 | -73.8 |
| Cc1cc(SCC(=O)Nc2c(C)n(C)n(-c3ccccc3)c2=O)nc2ccccc12 | -38.7 |
| OCCC1CN(Cc2cccc3c2OCO3)CCN1C1CCCC1 (stereo not drawn) | -20.4 |
| Cl.OCCN1CCN(CCOc2cccc(Cl)c2)CC1 | -15.6 |

From publication PMC4336329 (PLoS ONE, 2015)
